Laboratory results as given in article PMC7862700, “An all-to-all approach to the identification of sequence-specific readers for epigenetic DNA modifications on cytosine”.

Legend:
Assay in all cases: DAPPL (digital affinity profiling via proximity ligation, sequencing); 10 mM Tris-HCl pH 7.5, 50 mM NaCl, 1 mM DTT, 4% glycerol, room temperature, 30 min; GST-TFs on glutathione beads, 16-mer random dsDNA library, 0.1% formaldehyde crosslink after washing; high values mean tight binding
Conditions in all cases: protein: recombinant; tags: N-terminal GST; dsDNA, one strand shown
FLI1 = target: T1, FLI1 (Homo sapiens, UniProt Q01543 1-452)
T1 sequence: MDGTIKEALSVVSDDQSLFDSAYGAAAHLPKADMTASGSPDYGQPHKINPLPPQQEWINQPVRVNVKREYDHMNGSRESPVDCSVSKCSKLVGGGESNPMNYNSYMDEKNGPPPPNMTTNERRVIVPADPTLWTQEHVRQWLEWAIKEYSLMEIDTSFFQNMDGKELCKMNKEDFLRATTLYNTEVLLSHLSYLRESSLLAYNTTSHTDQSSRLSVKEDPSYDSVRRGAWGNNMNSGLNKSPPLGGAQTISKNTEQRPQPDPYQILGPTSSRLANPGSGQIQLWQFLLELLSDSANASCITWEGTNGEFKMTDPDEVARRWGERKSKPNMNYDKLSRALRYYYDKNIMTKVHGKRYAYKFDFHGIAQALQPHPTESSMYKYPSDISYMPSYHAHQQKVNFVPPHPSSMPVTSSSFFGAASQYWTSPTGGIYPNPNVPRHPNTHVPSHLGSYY
In short: (§1)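 Binding signal is each hexamer's read frequency for a factor divided by its frequency in the tag-only sample. The factors were GST-fused human transcription factors from yeast, captured on glutathione beads, DNA-barcoded and pooled with that sample. Pools were incubated with 200 nmole of a random double-stranded 16-mer DNA library in Tris/NaCl/DTT/glycerol buffer at room temperature for 30 min, then washed, crosslinked with 0.1% formaldehyde, proximity-ligated with BsaI/T4 ligase (1 h, 37 °C), PCR-amplified and sequenced on an Illumina NextSeq500.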

ELK1 = target: T2, ELK1 (Homo sapiens, UniProt P19419 1-428)
T2 sequence: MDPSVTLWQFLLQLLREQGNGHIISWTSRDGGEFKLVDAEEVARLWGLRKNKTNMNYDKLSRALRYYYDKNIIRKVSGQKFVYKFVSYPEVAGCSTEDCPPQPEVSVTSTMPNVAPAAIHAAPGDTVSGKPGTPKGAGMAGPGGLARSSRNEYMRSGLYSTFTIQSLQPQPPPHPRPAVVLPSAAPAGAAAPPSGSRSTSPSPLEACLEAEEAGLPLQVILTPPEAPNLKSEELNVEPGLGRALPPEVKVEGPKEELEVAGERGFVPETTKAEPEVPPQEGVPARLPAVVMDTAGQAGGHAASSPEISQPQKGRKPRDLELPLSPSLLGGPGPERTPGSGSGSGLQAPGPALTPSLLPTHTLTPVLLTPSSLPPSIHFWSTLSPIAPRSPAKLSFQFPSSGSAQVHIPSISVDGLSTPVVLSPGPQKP
In short: as §1

GABPA = target: T3, GABPA (Homo sapiens, UniProt Q06546 1-454)
T3 sequence: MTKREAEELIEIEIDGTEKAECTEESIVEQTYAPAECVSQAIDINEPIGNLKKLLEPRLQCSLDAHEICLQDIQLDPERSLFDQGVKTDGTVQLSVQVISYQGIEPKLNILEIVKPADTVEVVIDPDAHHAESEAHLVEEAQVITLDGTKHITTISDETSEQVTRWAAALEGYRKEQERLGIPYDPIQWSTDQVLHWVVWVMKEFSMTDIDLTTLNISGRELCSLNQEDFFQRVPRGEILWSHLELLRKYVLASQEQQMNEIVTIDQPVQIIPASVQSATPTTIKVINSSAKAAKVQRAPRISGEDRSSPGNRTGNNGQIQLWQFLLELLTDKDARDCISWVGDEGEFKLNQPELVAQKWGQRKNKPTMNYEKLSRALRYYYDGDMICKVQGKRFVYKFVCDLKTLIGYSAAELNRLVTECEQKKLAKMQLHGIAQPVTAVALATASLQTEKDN
In short: as §1

ERG = target: T4, ERG (Homo sapiens, UniProt P11308 1-479)
T4 sequence: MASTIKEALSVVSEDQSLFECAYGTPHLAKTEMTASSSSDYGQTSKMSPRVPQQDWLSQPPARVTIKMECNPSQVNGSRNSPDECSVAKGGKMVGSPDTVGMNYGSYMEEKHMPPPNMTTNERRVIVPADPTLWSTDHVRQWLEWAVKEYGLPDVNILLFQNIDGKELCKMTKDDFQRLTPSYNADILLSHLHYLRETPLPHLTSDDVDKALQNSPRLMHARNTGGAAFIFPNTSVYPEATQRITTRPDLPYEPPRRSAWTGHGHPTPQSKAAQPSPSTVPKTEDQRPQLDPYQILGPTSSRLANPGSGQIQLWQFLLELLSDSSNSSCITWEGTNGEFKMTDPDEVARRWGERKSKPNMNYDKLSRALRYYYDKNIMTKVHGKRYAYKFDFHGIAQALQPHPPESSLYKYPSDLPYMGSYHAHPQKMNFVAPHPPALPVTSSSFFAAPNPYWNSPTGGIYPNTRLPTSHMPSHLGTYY
In short: as §1

ELF1 = ELF1 (Homo sapiens, UniProt P32519 1-619)
ELF1, sequence (P32519 whole entry): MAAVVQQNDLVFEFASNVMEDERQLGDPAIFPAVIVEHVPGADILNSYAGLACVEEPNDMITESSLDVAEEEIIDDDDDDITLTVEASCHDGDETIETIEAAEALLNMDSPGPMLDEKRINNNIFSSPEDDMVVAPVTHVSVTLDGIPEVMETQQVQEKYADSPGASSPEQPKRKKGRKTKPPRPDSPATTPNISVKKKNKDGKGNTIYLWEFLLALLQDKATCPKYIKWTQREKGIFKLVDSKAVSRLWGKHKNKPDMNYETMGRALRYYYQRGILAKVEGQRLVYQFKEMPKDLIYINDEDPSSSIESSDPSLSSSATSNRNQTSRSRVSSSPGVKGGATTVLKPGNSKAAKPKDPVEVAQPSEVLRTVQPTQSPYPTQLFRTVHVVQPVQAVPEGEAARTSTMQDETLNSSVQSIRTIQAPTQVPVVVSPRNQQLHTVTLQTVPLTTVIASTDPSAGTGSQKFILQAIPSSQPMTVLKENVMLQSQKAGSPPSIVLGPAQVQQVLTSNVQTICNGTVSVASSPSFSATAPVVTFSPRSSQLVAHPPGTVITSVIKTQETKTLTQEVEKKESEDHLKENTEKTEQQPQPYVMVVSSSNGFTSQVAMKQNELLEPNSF
In short: as §1

EHF = target: T5, EHF (Homo sapiens, UniProt Q9NZC4 1-300)
T5 sequence: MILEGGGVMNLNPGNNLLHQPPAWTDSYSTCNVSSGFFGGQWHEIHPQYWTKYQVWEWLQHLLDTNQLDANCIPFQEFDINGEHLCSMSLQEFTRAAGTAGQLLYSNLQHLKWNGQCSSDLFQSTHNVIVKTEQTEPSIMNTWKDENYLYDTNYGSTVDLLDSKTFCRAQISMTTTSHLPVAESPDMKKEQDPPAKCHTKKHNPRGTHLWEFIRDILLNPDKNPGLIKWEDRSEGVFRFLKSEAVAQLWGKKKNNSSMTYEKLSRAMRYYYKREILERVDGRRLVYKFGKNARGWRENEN
In short: as §1

SPI1 = SPI1 (Homo sapiens, UniProt P17947 1-270)
In short: as §1

SPIB = SPIB (Homo sapiens, UniProt Q01892 1-262)
SPIB, sequence (Q01892 whole entry): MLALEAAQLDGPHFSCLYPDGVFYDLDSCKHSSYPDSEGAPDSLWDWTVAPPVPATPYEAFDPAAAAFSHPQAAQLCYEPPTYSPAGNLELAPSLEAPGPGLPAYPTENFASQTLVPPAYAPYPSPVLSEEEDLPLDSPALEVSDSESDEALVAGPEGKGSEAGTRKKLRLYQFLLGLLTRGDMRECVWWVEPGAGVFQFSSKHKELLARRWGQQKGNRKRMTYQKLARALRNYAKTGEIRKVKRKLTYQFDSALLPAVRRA
In short: as §1

ELK3 = target: T6, ELK3 (Homo sapiens, UniProt P41970 1-407)
T6 sequence: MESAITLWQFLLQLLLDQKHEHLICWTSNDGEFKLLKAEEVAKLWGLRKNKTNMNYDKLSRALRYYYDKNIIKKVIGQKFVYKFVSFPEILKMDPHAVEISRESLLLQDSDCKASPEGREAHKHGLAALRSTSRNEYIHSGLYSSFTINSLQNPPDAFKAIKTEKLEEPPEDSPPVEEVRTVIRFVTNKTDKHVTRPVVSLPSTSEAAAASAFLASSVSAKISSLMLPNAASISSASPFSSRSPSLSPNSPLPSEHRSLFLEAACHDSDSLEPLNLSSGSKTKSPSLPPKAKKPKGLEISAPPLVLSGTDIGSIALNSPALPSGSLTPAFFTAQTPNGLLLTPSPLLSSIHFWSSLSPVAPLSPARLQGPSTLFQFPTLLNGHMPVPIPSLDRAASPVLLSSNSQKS
In short: as §1

Sequence: CGTTCG
- binding signal (FLI1): 1.15 fold enrichment (6-mer frequency, TF over GST control)
- binding signal (ELK1): 1.14 fold enrichment (6-mer frequency, TF over GST control)
- binding signal (GABPA): 1.23 fold enrichment (6-mer frequency, TF over GST control)
- binding signal (ERG): 1.17 fold enrichment (6-mer frequency, TF over GST control)
- binding signal (ELF1): 1.22 fold enrichment (6-mer frequency, TF over GST control)
- binding signal (EHF): 1.25 fold enrichment (6-mer frequency, TF over GST control)
- binding signal (SPI1): 1.1 fold enrichment (6-mer frequency, TF over GST control)
- binding signal (SPIB): 1.14 fold enrichment (6-mer frequency, TF over GST control)
- binding signal (ELK3): 1.24 fold enrichment (6-mer frequency, TF over GST control)

Sequence: TCCGTA
- binding signal (FLI1): 1.57 fold enrichment (6-mer frequency, TF over GST control)
- binding signal (ELK1): 1.63 fold enrichment (6-mer frequency, TF over GST control)
- binding signal (GABPA): 1.59 fold enrichment (6-mer frequency, TF over GST control)
- binding signal (ERG): 1.52 fold enrichment (6-mer frequency, TF over GST control)
- binding signal (ELF1): 1.59 fold enrichment (6-mer frequency, TF over GST control)
- binding signal (EHF): 1.6 fold enrichment (6-mer frequency, TF over GST control)
- binding signal (SPI1): 1.69 fold enrichment (6-mer frequency, TF over GST control)
- binding signal (SPIB): 1.58 fold enrichment (6-mer frequency, TF over GST control)
- binding signal (ELK3): 1.62 fold enrichment (6-mer frequency, TF over GST control)

Sequence: CCTTTC
- binding signal (FLI1): 1.76 fold enrichment (6-mer frequency, TF over GST control)
- binding signal (ELK1): 1.57 fold enrichment (6-mer frequency, TF over GST control)
- binding signal (GABPA): 1.61 fold enrichment (6-mer frequency, TF over GST control)
- binding signal (ERG): 1.62 fold enrichment (6-mer frequency, TF over GST control)
- binding signal (ELF1): 1.57 fold enrichment (6-mer frequency, TF over GST control)
- binding signal (EHF): 1.57 fold enrichment (6-mer frequency, TF over GST control)
- binding signal (SPI1): 1.64 fold enrichment (6-mer frequency, TF over GST control)
- binding signal (SPIB): 1.7 fold enrichment (6-mer frequency, TF over GST control)
- binding signal (ELK3): 1.64 fold enrichment (6-mer frequency, TF over GST control)

Sequence: TCCTTT
- binding signal (FLI1): 1.64 fold enrichment (6-mer frequency, TF over GST control)
- binding signal (ELK1): 1.75 fold enrichment (6-mer frequency, TF over GST control)
- binding signal (GABPA): 1.72 fold enrichment (6-mer frequency, TF over GST control)
- binding signal (ERG): 1.79 fold enrichment (6-mer frequency, TF over GST control)
- binding signal (ELF1): 1.81 fold enrichment (6-mer frequency, TF over GST control)
- binding signal (EHF): 1.73 fold enrichment (6-mer frequency, TF over GST control)
- binding signal (SPI1): 1.83 fold enrichment (6-mer frequency, TF over GST control)
- binding signal (SPIB): 1.67 fold enrichment (6-mer frequency, TF over GST control)
- binding signal (ELK3): 1.81 fold enrichment (6-mer frequency, TF over GST control)

Sequence: TTAATA
- binding signal (FLI1): 1.28 fold enrichment (6-mer frequency, TF over GST control)
- binding signal (ELK1): 1.23 fold enrichment (6-mer frequency, TF over GST control)
- binding signal (GABPA): 1.18 fold enrichment (6-mer frequency, TF over GST control)
- binding signal (ERG): 1.16 fold enrichment (6-mer frequency, TF over GST control)
- binding signal (ELF1): 1.16 fold enrichment (6-mer frequency, TF over GST control)
- binding signal (EHF): 1.23 fold enrichment (6-mer frequency, TF over GST control)
- binding signal (SPI1): 1.09 fold enrichment (6-mer frequency, TF over GST control)
- binding signal (SPIB): 1.22 fold enrichment (6-mer frequency, TF over GST control)
- binding signal (ELK3): 1.29 fold enrichment (6-mer frequency, TF over GST control)

Sequence: AAATAT
- binding signal (FLI1): 1.24 fold enrichment (6-mer frequency, TF over GST control)
- binding signal (ELK1): 1.34 fold enrichment (6-mer frequency, TF over GST control)
- binding signal (GABPA): 1.33 fold enrichment (6-mer frequency, TF over GST control)
- binding signal (ERG): 1.34 fold enrichment (6-mer frequency, TF over GST control)
- binding signal (ELF1): 1.37 fold enrichment (6-mer frequency, TF over GST control)
- binding signal (EHF): 1.31 fold enrichment (6-mer frequency, TF over GST control)
- binding signal (SPI1): 1.32 fold enrichment (6-mer frequency, TF over GST control)
- binding signal (SPIB): 1.47 fold enrichment (6-mer frequency, TF over GST control)
- binding signal (ELK3): 1.38 fold enrichment (6-mer frequency, TF over GST control)

Sequence: CGATCT
- binding signal (FLI1): 1.37 fold enrichment (6-mer frequency, TF over GST control)
- binding signal (ELK1): 1.25 fold enrichment (6-mer frequency, TF over GST control)
- binding signal (GABPA): 1.29 fold enrichment (6-mer frequency, TF over GST control)
- binding signal (ERG): 1.28 fold enrichment (6-mer frequency, TF over GST control)
- binding signal (ELF1): 1.3 fold enrichment (6-mer frequency, TF over GST control)
- binding signal (EHF): 1.32 fold enrichment (6-mer frequency, TF over GST control)
- binding signal (SPI1): 1.22 fold enrichment (6-mer frequency, TF over GST control)
- binding signal (SPIB): 1.3 fold enrichment (6-mer frequency, TF over GST control)
- binding signal (ELK3): 1.3 fold enrichment (6-mer frequency, TF over GST control)

Sequence: AATATG
- binding signal (FLI1): 1.12 fold enrichment (6-mer frequency, TF over GST control)
- binding signal (ELK1): 1.13 fold enrichment (6-mer frequency, TF over GST control)
- binding signal (GABPA): 1.15 fold enrichment (6-mer frequency, TF over GST control)
- binding signal (ERG): 1.15 fold enrichment (6-mer frequency, TF over GST control)
- binding signal (ELF1): 1.17 fold enrichment (6-mer frequency, TF over GST control)
- binding signal (EHF): 1.09 fold enrichment (6-mer frequency, TF over GST control)
- binding signal (SPI1): 1.15 fold enrichment (6-mer frequency, TF over GST control)
- binding signal (SPIB): 1.19 fold enrichment (6-mer frequency, TF over GST control)
- binding signal (ELK3): 1.19 fold enrichment (6-mer frequency, TF over GST control)
